Among all 290,000 compounds or so, about 27,000 (9.3%) were called active. Cut-off read from the data, not from the text of the source: active = inhibition mostly above about 28% (no sharp cut-off); inactive = mostly below about 43%. Shown is part of a subset that was picked to be rich in actives.

The test in a line: A qHTS for Small Molecule Inhibitors of Shiga Toxin. Note: 0% is about no effect. To be noted: Vero cells, Shiga toxin protein synthesis inhibition reporter; at 38.7 µM, active compounds read high. (qHTS replaces the single test concentration by a dilution series.)
With `O=c1c2ccccc2nnn1CSc1nnnn1-c1ccccc1`, the inhibition was 62.9% (inactive). Take `O=C(CSc1nnc(CNC(=O)c2ccc(F)cc2)o1)Nc1ccc2c(c1)OCO2`: the inhibition was -2.6% (inactive).

On to `Cc1c(C(=O)N2CCCc3ccccc32)oc2ccccc12`, for which the inhibition was 33.8% (inactive). The value for `Cc1ccc2nc3c(cc(C(=O)NCCc4ccccc4)c(=N)n3CC3CCCO3)c(=O)n2c1` (stereo not drawn) was -3.67% (inactive); that for `Cc1cccc(CN2CCC(n3nccc3NC(=O)c3ccccc3C)CC2)n1` was -8.84% (inactive); that for `CC(=O)c1cccc(S(=O)(=O)N2CCC(n3nnc4cc(F)ccc43)CC2)c1` was 7.77% (inactive). The value for `CCOc1ccc2[nH]c(C(=O)N/N=C/c3cccc(OC)c3OC)cc2c1` was 14% (inactive); that for `COc1ccc(-c2n[nH]c(C)c2-c2ccccc2OC)c(O)c1` was 13.4% (inactive); that for `COc1cc(/C=N/NC(=O)c2ccc(N3CCCC3=O)cc2)ccc1O` was 56.5% (active). To `O=C(c1ccc(Cl)cc1)c1cnc(Nc2ccccc2)s1` belongs 25.6% (inactive); to `COc1ccccc1CNS(=O)(=O)c1c(C)[nH]c(C)c1C(=O)N1CCCCC1`, 2.2% (inactive). For the compound `COc1ccc(C(=O)NC(=S)Nc2ccccc2N2CCN(S(C)(=O)=O)CC2)cc1OC`, the inhibition is -2.05% (inactive). To `COC(=O)c1sc(N2CCN(Cc3ccccc3)CC2)nc1N` belongs -8.35% (inactive).

On to `C/C(=N\NC(=O)c1nc(C)cc(C)n1)c1ccccc1`, for which the inhibition is 86.5% (active). Regarding `O=C(/C=C/Nc1ccc(S(=O)(=O)Nc2cnc3ccccc3n2)cc1)c1cccnc1`, the inhibition was 44.7% (active). For the compound `COc1ccc(CNC(=O)CCN2C(=O)c3ccccc3C2=O)cc1`, the inhibition is 4.69% (inactive).

Turning to `Cc1cccc(C(=O)Nc2ccccc2C(=O)NCc2cccnc2)c1`, the inhibition is -16.9% (inactive). To `CCOC(=O)c1nn(-c2cccc(C)c2)cc1C(=O)c1ccccc1` belongs 152% (active); to `Cc1cccc(NC(=O)C2CCN(C(=O)NC3CCCCC3)CC2)c1`, -14.2% (inactive); to `COc1cc(C(=O)OC2CCOC2=O)c([N+](=O)[O-])cc1OC` (stereo not drawn), -8.09% (inactive). Regarding `CC1CCN(S(=O)(=O)c2ccc3[nH]c(=O)ccc3c2)CC1`, the inhibition is -6.16% (inactive). To `O=C(O)C1CCC(CNS(=O)(=O)c2ccc(Br)cc2)CC1` (stereo not drawn) belongs -6.36% (inactive); to `Cc1ccc(Cc2nc(-c3cccc(C)c3)no2)cc1`, 48.1% (active). Turning to `Cc1nnc(SCC(=O)Nc2ccc(S(=O)(=O)Nc3ccc(Cl)nn3)cc2)s1`, the inhibition was -5.8% (inactive). As for `Cc1ccc(S(=O)(=O)N2CCN(C(=O)COC(=O)c3c(C)noc3C)CC2)c(C)c1`, the inhibition was -4.13% (inactive).

Regarding `COc1ccc(C(=O)NC(=S)Nc2ccc(Cl)cn2)cc1OC`, the inhibition was 4.19% (inactive). The value for `CCc1cc(C(N)=O)c(NC(=O)c2ccc(OC)cc2)s1` was 33.1% (active). Regarding `O=[N+]([O-])c1cnc2ccc3ccccc3c2c1`, the inhibition was 27.3% (inactive).

Take `O=Cc1cn(-c2ccccc2)nc1-c1ccccn1`: the inhibition is 16.4% (inactive). Regarding `CCOc1cc(/C=N/O)ccc1OCc1ccccc1F`, the inhibition is 40.7% (active).

Consider `C/C(=N\NC(N)=S)c1ccncc1`, for which the inhibition was -3.77% (inactive). To `Cc1nn(CCCC(=O)NCc2ccccc2Cl)c(=O)c2nccn12` belongs -3.9% (inactive); to `CCCS(=O)(=O)Nc1ccc(-c2cn3c(n2)SCC3)cc1`, 27.3% (inactive); to `O=Cc1ccc(Oc2cccc(C(F)(F)F)c2)nc1`, 12.2% (inactive). The value for `O=C(CCl)N(Cc1cccc([N+](=O)[O-])c1)c1cccc(Cl)c1` was -27.9% (inactive); that for `Cc1cc(C)c2c(Cn3ccnc3)cc(=O)oc2c1` was -6.18% (inactive); that for `O=C(O)c1ccc(/C=N/NC(=O)c2ccc(Br)cc2)cc1` was 17.5% (inactive). To `CCOc1ccc(NC(=O)NNC(=O)c2ccc(Cl)cc2Cl)cc1` belongs 13.5% (inactive); to `CCOc1cc(-c2cc(-c3ccc(NC(C)=O)cc3)nc(N)c2C#N)ccc1O`, -1.91% (inactive).

For `CCN(C(=O)COc1ccc(C(=O)c2ccccc2)cc1)c1ccccc1`, the inhibition was -10.2% (inactive). To `COc1ccc(-c2nc3c(s2)CCc2onc(-c4ccc(OC)cc4)c2-3)cc1` belongs -4% (inactive); to `CCOC(=O)c1sc(NC(=O)CSc2nc(O)c(Cc3ccccc3)c(=O)[nH]2)nc1C`, 107% (inactive). The value for `O=C(CNC(=O)Cc1ccccc1)N=Nc1c(O)[nH]c2ccc(Br)cc12` was 3.9% (inactive); that for `CN(C)c1ccc(C(CNC(=O)c2ccc(F)cc2)c2c[nH]c3ccccc23)cc1` (stereo not drawn) was 5.91% (inactive); that for `CN1OC(COC(=O)c2ccc(Cl)cc2)CC1c1ccccc1` (stereo not drawn) was 50.7% (active). Take `O=C(CNC(=O)c1cc2c(s1)CCC2)Nc1ccccc1Br`: the inhibition was 61.2% (active). The value for `COc1ccc(CCN2C(=O)C(C)=C(C)C2=O)cc1OC` was 17.7% (inactive); that for `O=C(CCc1nnc2ccc(NCCCN3CCCC3=O)nn12)NCc1ccccc1Cl` was 20.3% (inactive); that for `Cc1ccc(SCCC(=O)NC(C(C)C)C(C)C)cc1` was -4.72% (inactive). The value for `COc1cccc(OC)c1C(=O)Nc1c(C(=O)N2CCN(c3ccccn3)CC2)oc2ccccc12` was 3.52% (inactive); that for `CSCc1cc(N2CCOCC2)nc(SCc2ccc(Cl)cc2Cl)n1` was 30.9% (active); that for `CSCCC(NS(=O)(=O)c1ccc(C)cc1)C(=O)N1CCCC1` (stereo not drawn) was -8.89% (inactive).

As for `Cc1cc(C)nc(NS(=O)(=O)c2ccc(N/C=C\C(=O)c3cccs3)cc2)n1`, the inhibition is 97.2% (active). Regarding `CCn1cc(S(=O)(=O)c2cccc(C)c2)c(=O)c2cc(F)c(N3CCN(C)CC3)cc21`, the inhibition is 4.57% (inactive). To `Cc1nc2cc(NCc3cccs3)ccc2n1C` belongs 47.7% (active); to `O=C(c1cc(COc2ccc(F)c(F)c2)on1)N1CCOCC1`, 90.7% (active). The value for `CCOc1ccc(C(=O)Nc2ccncc2)cc1` was 77.7% (inactive); that for `CC1CCN(C(=O)c2ccc3c(=O)n4c(nc3c2)CCCCC4)CC1` was 19.9% (inactive). With `Cc1cccc(NC(=S)NCCN(C2CCCCC2)C2CCCC2)c1`, the inhibition was 19.2% (inactive). For the compound `Cc1ccc(C(=O)c2coc3ccc(O)c(CN(C)C)c23)cc1`, the inhibition is -0.742% (inactive). The value for `Cc1cc(-n2cnc(-c3cn(C)nc3C)n2)no1` was 52.5% (active); that for `CCOC(=O)[C@@H]1[C@H]2COc3ccc(Br)cc3[C@H]2N2C(=O)N(c3ccc(Cl)cc3)C(=O)[C@@]12C` was -8.05% (inactive).

With `Nc1c(-c2cccc(Cl)c2)cnn1-c1cccc([N+](=O)[O-])c1`, the inhibition was 48.6% (active). On to `Cc1cccc(NC(=O)Cn2cc(C(=O)c3ccco3)c3ccccc32)c1`, for which the inhibition is -14.6% (inactive). To `COc1ccc(N2C(=O)c3ccccc3NC2c2ccc(OC)c(CN3CCOCC3)c2)cc1` (stereo not drawn) belongs 64% (active); to `O=C(COc1ccc([N+](=O)[O-])cc1)Nc1cccc(C(=O)Nc2ccccc2C(=O)O)c1`, -17.8% (inactive); to `CSc1cccc(NC(=O)CN2C(=O)COc3ccc(S(=O)(=O)N4CCOCC4)cc32)c1`, 10.9% (inactive). With `CS(=O)(=O)N(CC(=O)N1CCN(Cc2ccccc2)CC1)c1ccc2c(c1)OCCO2`, the inhibition was -18.5% (inactive). `Cc1cc(-n2nc(C)cc2C)n2nc(C)c(-c3ccccc3)c2n1`: the inhibition is -5.33% (inactive). Turning to `O=C(NCC(=O)N1CCN(c2ncc(C(F)(F)F)cc2Cl)CC1)c1ccc(Br)o1`, the inhibition was -3.85% (inactive). With `Cc1cc(C)nc(Nc2cc([N+](=O)[O-])ccc2C)n1`, the inhibition is -5.77% (inactive). To `CC1CC(C)CN(C(=O)CSc2ccsc2[N+](=O)[O-])C1` (stereo not drawn) belongs 63.3% (active).

`Cc1ccc(S(=O)(=O)NCC(=O)Nc2ccc3c(c2)OCCO3)cc1`: the inhibition was -18.4% (inactive). To `CC(=O)c1ccc(S(=O)(=O)N2CCC(Oc3ccc(-n4cnnn4)cc3)CC2)cc1` belongs -8.24% (inactive).

For `CC(=O)OCCN(CCCn1c(-c2ccncc2)nc2ccccc21)c1nc(-c2ccc(C)cc2)cs1`, the inhibition is -1.86% (inactive). On to `O=C(/C=C/c1ccccc1)c1ccoc1`, for which the inhibition was 26% (inactive). The value for `O=C(OCc1ccccc1F)c1ccc2c(c1)OCCO2` was 104% (active).

Turning to `CC(=O)Nc1ccc(C(=O)CSc2nc3ccc(C)cc3[nH]2)cc1`, the inhibition is 23.5% (inactive). The value for `COc1ccc(/C=C/C(=O)Nc2cccnc2)cc1OC` was 51.8% (active); that for `O=c1c(-c2ccccc2)coc2c(CN3CCOCC3)c(O)ccc12` was 7.81% (inactive); that for `CC(=O)Nc1ccc(NC(=S)NC(=O)/C=C/c2ccccc2)cc1` was 5.78% (inactive). To `O=C(O)Cn1c(Cc2ccccc2)nc2ccccc21` belongs -5.35% (inactive); to `O=C(N/N=C/c1ccccn1)c1cccnc1`, 39.2% (active). `O=C1c2ccccc2C(=O)N1c1cccc2ccccc12`: the inhibition was 25.6% (inactive). Consider `CC(CNC(=O)c1ccc(Br)o1)NC(=O)c1ccc(Br)o1` (stereo not drawn), for which the inhibition was 10.2% (inactive). To `COc1ccc(CCN(C)C(=O)C23CC4CC(CC(Cl)(C4)C2)C3)cc1OC` belongs -8.99% (inactive); to `Cc1ccc(C(=O)Nc2ccc(NC(=O)c3cccs3)cc2)c(C)c1`, 2.76% (inactive); to `c1ccc(-n2ncc3c2ncn2c(C4CCCCC4)nnc32)cc1`, 11.5% (inactive). As for `O=[N+]([O-])c1ccccc1/C=C/CN1CCC(O)CC1`, the inhibition was -7.66% (inactive). The value for `CCOc1ccc(NC(=O)C(C)N2C(=O)c3ccccc3C2=O)cc1` (stereo not drawn) was -15.9% (inactive); that for `CSc1nnc2ccc(-c3ccc(C)cc3)nn12` was 5.52% (inactive). With `O=C(Nc1c2c(nc3ccccc13)CCCC2)c1ccccc1Br`, the inhibition was 13.1% (inactive). In the case of `CCOc1ccc(C(=O)Nc2ccc(S(=O)(=O)Nc3cc(C)on3)cc2)cc1`, the inhibition is -6.4% (inactive). Consider `N#CCC(=O)NC1CCC(CC2CCC(NC(=O)CC#N)CC2)CC1` (stereo not drawn), for which the inhibition was -8.84% (inactive). The value for `CCCCn1c(N)c(N(CCOC)C(=O)c2oc3ccc(OC)cc3c2C)c(=O)[nH]c1=O` was -5% (inactive); that for `O=C(C(=O)N1CCc2ccccc2C1)c1c[nH]c2ccccc12` was 25.1% (inactive). For the compound `CC(=O)Nc1ccc(N2C(=O)CC(Sc3nccc(C)n3)C2=O)cc1` (stereo not drawn), the inhibition was -3.46% (inactive). For the compound `O=C(O)c1ccc(S(=O)(=O)N2CCOCC2)o1`, the inhibition is -9.6% (inactive).

By inhibition is commonly meant the relative decrease from the control value, in per cent.
